The results in this text go back to PubChem BioAssay (NCATS).

The structures appear in SMILES notation. Records with an inconclusive call do not appear. A number with no mark means an inactive call. The source made the active and inactive calls. Calls follow the shape of the dose curve; as a rule, active = well fitted curve in the direction sought with a large enough effect; inconclusive = small, poorly fitted or top-dose-only effect, or another doubt; inactive = no such curve, though single readings can be large; an effect the other way counts as inactive or inconclusive.

Test [1] in a line: qHTS assay to identify small molecule inhibitors of chordoma cells - UCH-2 (AID 1259356). Also: series mostly up to about 46 µM; % is scaled to controls: 0 for no effect and ±100 for the full control effect.
Test [2] is described as follows: qHTS Assay for Identifying Gametocytocidal Compounds (AID 743244). Also: potency is read from the fitted curve at half-maximal effect.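 As to max response: % is scaled to controls: 0 for no effect and ±100 for the full control effect; actives lower the fluorescent signal which means gametocytes are killed.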 The conditions noted are these: P. falciparum 3D7 stage III-V gametocytes, alamarBlue, 72 h; max response: hits give low values. In a few lines:
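P. falciparum 3D7 stage III–V gametocytes (20,000 cells/well) were exposed to compounds for 72 h at 37 °C, 5% CO2. AlamarBlue was then added for 24 h; decreased resorufin fluorescence (Ex 525/Em 598 nm) indicated loss of viability.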
On the technique in general: Quantitative high-throughput screening tests each substance at several concentrations.

Test [3] in a line: qHTS assay to identify small molecule inhibitors of chordoma cells - UCH-1 (AID 1259355). Also: potency is read from the fitted curve at half-maximal effect; series mostly up to about 46 µM; nearly all actives have a fitted effect of over 55% in size. A digest of the protocol: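 Luminescent ATP read-out (CellTiter-Glo, 30min at room temperature) measured viability of UCH-1 cells exposed for 48hr to test drugs at 15 concentrations, co-dosed with a five-agent combination of auranofin, camptothecin, doxorubicin, rubitecan and topotecan.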

Consider `CN(C)CC/C=C1/c2ccccc2CSc2ccccc21`, for which the Potency entry in test [1] is “inactive”.

For `CCCCC(C)(O)C/C=C/[C@H]1[C@H](O)CC(=O)[C@@H]1CCCCCCC(=O)OC` (stereo partly drawn), in test [2], the max response is -1.16%. For the same molecule, in test [1], the Potency result is “inactive”.

Take `COC(=O)[C@H]1[C@H]2C[C@@H]3c4[nH]c5ccccc5c4CCN3C[C@H]2C[C@@H](OC(=O)c2cc(OC)c(OC)c(OC)c2)[C@@H]1OC`: the Potency in test [2] is 8.91 µM (active); in test [3] it was 10 µM (active).

Turning to `O=S(=O)(O)c1cc(O)c2c(N=Nc3ccc(Nc4ccccc4)c4c(S(=O)(=O)O)cccc34)cc(S(=O)(=O)O)cc2c1`, the max response in test [2] was -8.84%. In addition, in test [3], the Potency is 15.8 µM (active).

Turning to `C=C(NC(=O)C(=C)NC(=O)c1csc(C2=N[C@@H]3c4csc(n4)[C@H]4NC(=O)c5csc(n5)[C@H]([C@](C)(O)[C@@H](C)O)NC(=O)[C@H]5CSC(=N5)C(=CC)NC(=O)C([C@@H](C)O)NC(=O)c5csc(n5)[C@]3(CC2)NC(=O)[C@H](C)NC(=O)C(=C)NC(=O)[C@H](C)NC(=O)C([C@@H](C)CC)NC2C=Cc3c([C@H](C)O)cc(nc3C2O)C(=O)O[C@@H]4C)n1)C(N)=O` (stereo partly drawn), the Potency in test [2] is 11.2 µM (active). Besides, the Potency entry in test [1] was “inactive”.

In the case of `C=CCSSSCC=C`, the max response in test [2] was -8.99%. In test [1], the Potency entry was “inactive”.

For `CC(C)C(=O)OCC(=O)[C@@]12O[C@H](C3CCCCC3)O[C@@H]1C[C@H]1[C@@H]3CCC4=CC(=O)C=C[C@]4(C)[C@H]3[C@@H](O)C[C@@]12C`, the Potency result in test [1] is “inactive”.

As for `CO[C@H]1C=CO[C@@]2(C)Oc3c(C)c(O)c4c(O)c(c5c(c4c3C2=O)=NC2(CCN(CC(C)C)CC2)N=5)NC(=O)/C(C)=C\C=C/[C@H](C)[C@H](O)[C@@H](C)[C@@H](O)[C@@H](C)[C@H](OC(C)=O)[C@@H]1C`, in test [1], the Potency result was “inactive”.
